Measurements taken from ChEMBL document CHEMBL3433997, “St. Jude Leishmania screening dataset” (2016).

These compounds were tested against Glucose transporter (Leishmania mexicana) (UniProt O61059) (assay: ST_JUDE_LEISH: Cytotoxicity at 2uM final concentration against transgenic Leishmania Mexicana promastigotes LmGT2 that are glucose transport deficient and complemented with the L. Mexicana glucose transporter 2. Activity is measured by DNA content using SYBR green in vitro).
Assay type: functional
`O=C(CCc1c[nH]cn1)Nc1cccc(-c2ccc(-c3nc4ccccc4[nH]3)s2)c1` showed an inhibition of 1.88%. Compound `Fc1ccc(NC(S)=NN=Cc2ccccn2)cc1` has an inhibition of -1.91%. For `COc1ccc(C=NNc2nc(O)cc(-c3ccccc3)n2)cc1OC`, the inhibition was -1.28%. `NC1=NC(c2ccccc2)(c2ccccc2)C(=O)N1CCCCc1ccccn1` was tested, and the inhibition was -2.5%. `O=C(Nc1ccsc1)Nc1cccc(-c2ccc(-c3nc4cc(C(F)(F)F)ccc4[nH]3)cc2)c1` gave an inhibition of 7.95%. With `COc1ccc(C2CCN(CCN3CCC(NC(=O)c4ccc(-c5cccc(C(F)(F)F)c5C(F)(F)F)cc4)CC3)CC2)c(OC)c1` the inhibition was -0.58%. For `CC1(C)N=C(N)N=C(NOCc2ccc(Cl)c(Cl)c2)N1`, the inhibition was 1.84%. Work on `CC(C)(C)c1ccc(NC(=O)Nc2ccc(Cn3ncc(N4CCCNCC4)c(Cl)c3=O)cc2)cc1` yielded an inhibition of 3.41%. In the case of `NC(=O)c1cccc(C(=O)Nc2cccc(-c3csc(-c4nc5ccccc5[nH]4)c3)c2)c1`, the inhibition is reported as 2.09%. `COc1cc(Cc2cnc(N)nc2N)cc(OCCCCCCN2C(=O)c3ccccc3C2=O)c1OC` was tested, and the inhibition was 5.48%. `COc1ccc2nccc([C@@H](O)CN3CCC(NCc4cnc5c(c4)NC(=O)CS5)C(F)C3)c2c1` (stereo not given in full) gave an inhibition of 0.86%. Work on `O=C(Nc1ccc2[nH]c(-c3ccccc3)nc2c1)c1cc(-c2ccc3c(c2)OCCO3)n[nH]1` yielded an inhibition of 11.4%. With `CC1(C)NC(N)=NC(=N)N1OCc1nc(N)nc(Nc2ccccc2)n1` the inhibition was 5.9%. `Brc1ccsc1-c1nc(NCCC(c2ccccc2)c2ccccc2)no1` showed an inhibition of 0.06%. For `O=C(Nc1cccc(C(F)(F)F)c1)NC1CCN(c2ccnc3cc(Cl)ccc23)C1` (stereo not given), the inhibition was 0.93%. For `COc1ccc2ncc(Cl)c(CCN3CCC(NCc4ccc5c(n4)NC(=O)CO5)CC3)c2c1`, the inhibition was 6.59%. `Clc1cccc(C=NN=c2cc[nH]c3ccccc23)c1` showed an inhibition of 2.9%. Compound `CCN(CC)CCCNc1ncc2c(-c3ccc(NC(=O)Nc4cc(C(F)(F)F)ccc4F)cc3)nn(C)c2n1` has an inhibition of 4.62%. With `Cn1c(NC(=O)CCCCCNC(=O)c2ccc(O)c(-c3ccc(Cl)c(Cl)c3)c2)nc2ccccc21` the inhibition was 2%. Compound `Cc1cc(-c2cccc(CNC3CCN(C)CC3)c2)ccc1S(=O)(=O)NCCc1ccccn1` has an inhibition of 0.73%. Compound `CCN(CC)CCN1C(=O)c2oc3ccc(F)cc3c(=O)c2C1c1cccc(Cl)c1` (stereo not given) has an inhibition of 4.25%. For `CC(C)C[C@H](NC(=O)c1cc2cc(OCCN3CCNCC3)ccc2o1)C(=O)NC1CC[C@@H](C)N(C(=O)Nc2ccc(Cl)cc2)CC1=O` (stereo not given in full), the inhibition was 3.85%. `CCOc1cc(Cc2cnc(N)nc2N)ccc1OC` was tested, and the inhibition was -0.73%. `COCCOc1ccc(C(F)(F)F)cc1NC(=O)Cc1c(F)cccc1Cl` showed an inhibition of 6.01%. Compound `N=C(N)c1cc(Cl)cc(NC(=O)Nc2cc(Cl)cc(C(=N)N)c2)c1` has an inhibition of 1.53%. For `CN(C)C(S)=NN=Cc1cccc(O)c1O`, the inhibition was 4.78%. Compound `OCCNc1nc(Nc2cccc(O)c2)nc2ccccc12` has an inhibition of 4.01%. In the case of `CN(c1ccc(F)cc1)S(=O)(=O)c1ccc(Cl)c(C(=O)Nc2cccc(C#N)c2)c1`, the inhibition is reported as 3.65%. `c1ccc2c(CNCCCCCCNCc3c(OCC4CC4)ccc4ccccc34)c(OCC3CC3)ccc2c1` gave an inhibition of 37.4%. `O=C(Nc1ccccc1-c1ccccc1)C1CCCN1C(=O)Nc1ccc(Cl)cc1` (stereo not given) gave an inhibition of -2.33%. Compound `CCN(CC)CCN(CCCc1ccc(-c2ccc(C(F)(F)F)cc2)cc1)C(=O)Cn1c(CCc2cccc(F)c2F)nc(=O)c2ccccc21` has an inhibition of 2.33%. Work on `CCOc1cc(Cc2cnc(N)nc2N)cc(OCC)c1OCC` yielded an inhibition of 9.33%. `CCOc1ccc(Cc2c(C)nc3nc(N)nc(N)c3c2C)cc1` was tested, and the inhibition was 26%. Work on `N#Cc1ccc(-c2ccc(C(=O)NCCCCN3CC=C(c4ccc5c(c4OCC4CC4)CCCC5)CC3)cc2)cc1` yielded an inhibition of -0.24%. In the case of `COc1ccc(S(=O)(=O)NC2CCN(c3ccnc4cc(Cl)ccc34)C2)cc1` (stereo not given), the inhibition is reported as 0.63%. `NC(=O)C1Cc2ccccc2CN1CC(=O)Nc1ccccc1Sc1ccccc1` (stereo not given) was tested, and the inhibition was 2.18%. `FC(F)(F)COc1ccc(CNCCCCCCNCc2ccc(OCC(F)(F)F)c3ccccc23)c2ccccc12` showed an inhibition of 108%. In the case of `CC(C)c1ccc(C(NC(=O)C2CCCCC2)c2ccc3cccnc3c2O)cc1` (stereo not given), the inhibition is reported as -1%. In the case of `CCOC(=O)c1ccc(NC(=O)Nc2ccc(-c3ccc(-c4nc5ccccc5[nH]4)cc3)cc2)cc1`, the inhibition is reported as 3.8%. For `CNC(=O)c1cncc(/C=C/c2ccccc2S(N)(=O)=O)c1`, the inhibition was -0.59%.
